{
  "source": "paper PMC4336329",
  "about": "(PLoS ONE, 2015)",
  "note": "Out of some 310,000 compounds screened, about 14,000 (4.5%) showed an effect of 50% or more. Effects have a minus sign here. The sample holds strong results, similar compounds and a random draw of the others, so the mix is not that of the screen.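 Note: peak tail current of the secondary pulse compared with the same well before compound.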",
  "data": [
    {"biological_target": "human ether-à-go-go-related gene (hERG) potassium channel (human, UniProt Q12809)", "sequence (Q12809 whole entry, looked up)": "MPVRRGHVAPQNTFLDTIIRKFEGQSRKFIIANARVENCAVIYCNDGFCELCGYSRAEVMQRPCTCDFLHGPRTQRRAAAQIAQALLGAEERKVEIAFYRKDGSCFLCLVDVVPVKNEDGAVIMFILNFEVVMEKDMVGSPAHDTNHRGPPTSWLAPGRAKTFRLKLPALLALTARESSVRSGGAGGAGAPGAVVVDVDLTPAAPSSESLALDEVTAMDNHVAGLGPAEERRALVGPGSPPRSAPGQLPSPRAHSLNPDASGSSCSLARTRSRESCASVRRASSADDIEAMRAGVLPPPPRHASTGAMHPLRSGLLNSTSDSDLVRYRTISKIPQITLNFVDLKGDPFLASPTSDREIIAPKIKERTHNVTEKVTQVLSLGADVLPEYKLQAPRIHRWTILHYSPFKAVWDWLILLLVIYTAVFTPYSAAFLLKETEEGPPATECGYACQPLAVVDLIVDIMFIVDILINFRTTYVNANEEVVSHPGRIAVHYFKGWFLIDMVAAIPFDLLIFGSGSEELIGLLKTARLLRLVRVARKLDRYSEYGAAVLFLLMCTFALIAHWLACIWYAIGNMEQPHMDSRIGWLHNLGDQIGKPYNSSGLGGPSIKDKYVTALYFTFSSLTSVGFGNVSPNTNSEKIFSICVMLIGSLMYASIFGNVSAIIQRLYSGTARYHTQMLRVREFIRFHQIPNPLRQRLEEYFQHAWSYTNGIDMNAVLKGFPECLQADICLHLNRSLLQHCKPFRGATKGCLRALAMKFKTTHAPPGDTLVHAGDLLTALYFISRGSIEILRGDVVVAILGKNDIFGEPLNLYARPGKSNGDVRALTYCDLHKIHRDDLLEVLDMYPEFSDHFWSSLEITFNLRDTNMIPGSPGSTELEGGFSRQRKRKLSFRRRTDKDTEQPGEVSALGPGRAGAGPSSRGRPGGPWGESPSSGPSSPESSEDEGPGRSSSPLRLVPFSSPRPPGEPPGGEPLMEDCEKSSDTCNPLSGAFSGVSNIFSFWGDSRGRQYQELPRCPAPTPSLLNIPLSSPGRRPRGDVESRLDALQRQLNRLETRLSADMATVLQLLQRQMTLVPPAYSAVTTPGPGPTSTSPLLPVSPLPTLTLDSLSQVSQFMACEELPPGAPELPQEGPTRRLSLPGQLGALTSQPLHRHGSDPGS", "test": "primary screen, population patch clamp on CHO cells stably expressing hERG; higher = less effect of the substance", "units": {"hERG current change (%, negative = inhibition) at 10uM": "%"}, "values": [
      {"smiles": "C=CCn1c(SCC(=O)CC(=O)OCC)nc2cc(C(=O)N3CCC(C(N)=O)CC3)ccc2c1=O", "hERG current change (%, negative = inhibition) at 10uM": 13.7},
      {"smiles": "CCc1nc(C#N)c(N2CCOCC2)o1", "hERG current change (%, negative = inhibition) at 10uM": 2.54},
      {"smiles": "COc1ccc(CSc2nc3ccccc3c(=O)n2CCCN2CCOCC2)cc1F", "hERG current change (%, negative = inhibition) at 10uM": -53.4},
      {"smiles": "CCOC(=O)C1(Cc2cccc(F)c2)CCN(Cc2ccon2)CC1", "hERG current change (%, negative = inhibition) at 10uM": 3.48},
      {"smiles": "O=C(NCc1ccc2c(c1)OCO2)Nc1ccc([N+](=O)[O-])cc1", "hERG current change (%, negative = inhibition) at 10uM": 21.1},
      {"smiles": "O=C(O)c1csc(Cc2ccccc2)n1", "hERG current change (%, negative = inhibition) at 10uM": 15.1},
      {"smiles": "Cn1c(-c2cccc([N+](=O)[O-])c2)cnc1NCc1ccc(C#N)cc1.O=C(O)C(=O)O", "hERG current change (%, negative = inhibition) at 10uM": -75},
      {"smiles": "Cn1c(-c2cccc(Br)c2)cnc1NCc1cccnc1", "hERG current change (%, negative = inhibition) at 10uM": -59.6},
      {"smiles": "Cc1cc(C)nc(/N=C2\\NC(=O)CC(C(=O)O)N2CCc2c[nH]c3ccccc23)n1", "note": "(stereo not shown)", "hERG current change (%, negative = inhibition) at 10uM": 12.8},
      {"smiles": "CCc1ccc(NC(=O)C2CCN(c3ncnc4c3nc3n4CCCCC3)CC2)cc1", "hERG current change (%, negative = inhibition) at 10uM": -6.35},
      {"smiles": "O=C(Nc1ccccc1)OC(CN1CCCCC1)C(F)(F)F", "note": "(stereo not shown)", "hERG current change (%, negative = inhibition) at 10uM": 6.17},
      {"smiles": "Cc1cc(C(=O)NNC(=S)Nc2ccccc2C)cs1", "hERG current change (%, negative = inhibition) at 10uM": 18.8},
      {"smiles": "O=C(CN1CCC(NC(=O)c2ccccc2F)CC1)Nc1ccc2c(c1)OCO2", "hERG current change (%, negative = inhibition) at 10uM": -41.7},
      {"smiles": "CCOC(=O)C1(S(=O)(=O)c2ccc(Cl)cc2)CCN(Cc2ccc(Cl)cc2)CC1", "hERG current change (%, negative = inhibition) at 10uM": 14.7},
      {"smiles": "Oc1ccc(Cc2ncc(C(F)(F)F)cc2Cl)cc1", "hERG current change (%, negative = inhibition) at 10uM": -15.4},
      {"smiles": "Cc1ccc(Nc2nc(N)nc(CN3CCN(C)CC3)n2)cc1", "hERG current change (%, negative = inhibition) at 10uM": -27.8},
      {"smiles": "Cl.OC(COc1ccc2c(c1)OCO2)CN1CCN(c2ccccc2)CC1", "note": "(stereo not shown)", "hERG current change (%, negative = inhibition) at 10uM": -2.44},
      {"smiles": "COc1cccc(CNC(=O)C2CCN(c3cnccn3)CC2)c1", "hERG current change (%, negative = inhibition) at 10uM": -12.4},
      {"smiles": "COc1ccc(S(=O)(=O)Nc2ccc(C(F)(F)F)cc2)cc1OC", "hERG current change (%, negative = inhibition) at 10uM": -12.4},
      {"smiles": "CCOC(=O)c1cnc2ccc(OC)cc2c1NCc1ccccc1", "hERG current change (%, negative = inhibition) at 10uM": -65.8},
      {"smiles": "Cc1cccc(NCc2ccccc2)c1", "hERG current change (%, negative = inhibition) at 10uM": 5.29},
      {"smiles": "Cc1ccc2[nH]c(=O)c(CN(CCCN3CCOCC3)Cc3nnnn3C3CCCC3)cc2c1", "hERG current change (%, negative = inhibition) at 10uM": -54.5},
      {"smiles": "CCn1c(=N)n(CC(O)c2ccco2)c2ccccc21.Cl", "note": "(stereo not shown)", "hERG current change (%, negative = inhibition) at 10uM": -30.7},
      {"smiles": "OCCN(CC#CC(O)(c1ccccc1)c1ccccc1)CCO", "hERG current change (%, negative = inhibition) at 10uM": 5.56},
      {"smiles": "CCn1c(O)c(/C(C)=N/N2CCCCC2c2cccnc2)c(=O)[nH]c1=S", "note": "(stereo not shown)", "hERG current change (%, negative = inhibition) at 10uM": -55.2},
      {"smiles": "O=C(Cn1cnc2ccccc21)N/N=C/C(Br)=C/c1ccccc1", "hERG current change (%, negative = inhibition) at 10uM": 5.98},
      {"smiles": "Nc1c(C(=O)NCC2CCCO2)c2nc3ccccc3nc2n1Cc1ccco1", "note": "(stereo not shown)", "hERG current change (%, negative = inhibition) at 10uM": 10.5},
      {"smiles": "CC(C)(CN1CCN(Cc2ccccc2)CC1)NS(=O)(=O)c1ccccc1", "hERG current change (%, negative = inhibition) at 10uM": -39.6},
      {"smiles": "O=C(CNC(=O)c1cccs1)NCC(=O)OCc1ccccc1Cl", "hERG current change (%, negative = inhibition) at 10uM": 2.85},
      {"smiles": "Cc1ccc(NC(=O)CCN2CCOCC2)cc1C", "hERG current change (%, negative = inhibition) at 10uM": 14.1},
      {"smiles": "COc1ccccc1-c1csc(NC(=O)c2cc(-c3cccs3)nc3ccccc23)n1", "hERG current change (%, negative = inhibition) at 10uM": 8.88},
      {"smiles": "CC(C)C(C(=O)NC1CCCCC1)N(CC1CCCO1)C(=O)CNS(=O)(=O)c1ccc(F)cc1", "note": "(stereo not shown)", "hERG current change (%, negative = inhibition) at 10uM": -7.17},
      {"smiles": "Cn1cc(/C=C2\\SC(=S)N(NC(=O)c3ccccc3)C2=O)c2ccccc21", "hERG current change (%, negative = inhibition) at 10uM": 10.6},
      {"smiles": "Nc1nnc(SCC(=O)NC2CCCCC2)n1-c1ccccc1", "hERG current change (%, negative = inhibition) at 10uM": 6.78},
      {"smiles": "COc1ccc(NC(=O)NNC(=O)COc2ccc3cc(Br)ccc3c2)cc1OC", "hERG current change (%, negative = inhibition) at 10uM": 5.68},
      {"smiles": "CCOc1ccc(OCCC(=O)OCC(=O)NCCc2ccc(S(N)(=O)=O)cc2)cc1", "hERG current change (%, negative = inhibition) at 10uM": -4.49},
      {"smiles": "COC(=O)C(C)n1cnc2c(nnn2Cc2ccc(Cl)cc2)c1=O", "note": "(stereo not shown)", "hERG current change (%, negative = inhibition) at 10uM": -16.4},
      {"smiles": "COC(=O)N/N=C/c1c[nH]c2ccccc12", "hERG current change (%, negative = inhibition) at 10uM": 14.5},
      {"smiles": "Cc1ccc(N(Cc2cc(=O)[nH]c3ccccc23)C(=O)c2ccco2)cc1", "hERG current change (%, negative = inhibition) at 10uM": -34.4},
      {"smiles": "Cc1cc(C=O)c(C)n1-c1ccc(Oc2ccc([N+](=O)[O-])cn2)cc1", "hERG current change (%, negative = inhibition) at 10uM": -56.7},
      {"smiles": "CCOc1ccc(C(=O)NCCC(=O)NCCCC(=O)O)cc1", "hERG current change (%, negative = inhibition) at 10uM": 6.08},
      {"smiles": "O=C(c1cnccn1)N1CCc2c([nH]c3ccccc23)C1c1cccc(Cl)c1", "note": "(stereo not shown)", "hERG current change (%, negative = inhibition) at 10uM": -33.6},
      {"smiles": "COc1cc(SC)ccc1C(=O)Nc1cccc(S(=O)(=O)NC2=NCCCCC2)c1", "hERG current change (%, negative = inhibition) at 10uM": 4.08}
    ]}
  ]
}
